Results: PubChem BioAssay AID1159580 (chemical genetic matrix, 2015)
“And” between values parts separate entries of the source, which are not always exact repeats. Equal entries are not always repeated. The campaign covered roughly 5,500 compounds. About 2,000 (36%) were called active. About 18% were inconclusive and are not listed. Cut-off read from the data, not from the text of the source: active = normalized growth mostly below about 0.91 (no sharp cut-off); inconclusive = no clear call, values can overlap the other calls; inactive = mostly above about 0.92. The list shows a part of the results.

Experiment: chemical genetic growth profiling, strain panel (AID 1159580);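 note: tested at 20 µM; growth read once vehicle control cultures reached saturation at 30 °C; 1 = growth at the plate median or of vehicle wells; lower values mean less growth of the strain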
Details: growth OD

Measured: normalized growth

CC(N)C(=O)OC(C)(C)Cc1ccc(Cl)cc1 (stereo unspecified)
inactive: S. cerevisiae deletion strains, locus YJR075W, strain HOC1, hits give low values 0.986 and 1 | S. cerevisiae deletion strains, locus YKL009W, strain mrt4, hits give low values 0.922 | S. cerevisiae deletion strains, locus YKL068W, hits give low values 0.992 | S. cerevisiae deletion strains, locus YKL085W, strain MDH1 (second series), hits give low values 0.98 | S. cerevisiae deletion strains, locus YKL085W, strain MDH1, hits give low values 0.98 | S. cerevisiae deletion strains, locus YKL160W, strain elf1, hits give low values 1.02 | S. cerevisiae deletion strains, locus YKL190W, strain CNB1, hits give low values 0.989 | S. cerevisiae deletion strains, locus YKR001C, strain vps1, hits give low values 1.03 | S. cerevisiae deletion strains, locus YKR026C, strain gcn3, hits give low values 0.998 | S. cerevisiae deletion strains, locus YKR091W, strain srl3, hits give low values 1.01 | S. cerevisiae deletion strains, locus YLL001W, strain dnm1, hits give low values 0.977 | S. cerevisiae deletion strains, locus YLL026W, hits give low values 1.01 | S. cerevisiae deletion strains, locus YLL041C, strain sdh2, hits give low values 1.02 | S. cerevisiae deletion strains, locus YLR027C, strain aat2, hits give low values 1.01 | S. cerevisiae deletion strains, locus YLR039C, strain RIC1, hits give low values 1.03 | S. cerevisiae deletion strains, locus YLR058C, strain SHM2, hits give low values 0.97 | S. cerevisiae deletion strains, locus YLR102C, strain apc9, hits give low values 0.995 | S. cerevisiae deletion strains, locus YLR113W, strain HOG1, hits give low values 1.01 | S. cerevisiae deletion strains, locus YLR221C, strain rsa3, hits give low values 1.02 | S. cerevisiae deletion strains, locus YLR258W, strain gsy2, hits give low values 1.02 | S. cerevisiae deletion strains, locus YLR262C, strain YPT6 (second series), hits give low values 1.06 | S. cerevisiae deletion strains, locus YLR262C, strain YPT6, hits give low values 0.986 | S. cerevisiae deletion strains, locus YLR268W, strain sec22, hits give low values 1.07 | S. cerevisiae deletion strains, locus YLR320W, strain mms22, hits give low values 1.04 | S. cerevisiae deletion strains, locus YLR330W, strain CHS5, hits give low values 0.988 | S. cerevisiae deletion strains, locus YLR342W, strain FKS1 (second series), hits give low values 0.928 | S. cerevisiae deletion strains, locus YLR342W, strain FKS1, hits give low values 1.02 | S. cerevisiae deletion strains, locus YLR357W, strain rsc2, hits give low values 1.03 | S. cerevisiae deletion strains, locus YLR370C, strain arc18, hits give low values 1.01 | S. cerevisiae deletion strains, locus YLR371W, strain rom2, hits give low values 0.986 | S. cerevisiae deletion strains, locus YLR384C, strain iki3, hits give low values 1.01 | S. cerevisiae deletion strains, locus YLR418C, strain cdc73, hits give low values 0.983 | S. cerevisiae deletion strains, locus YML016C, strain PPZ1, hits give low values 0.984 | S. cerevisiae deletion strains, locus YML032C, strain rad52, hits give low values 0.982 | S. cerevisiae deletion strains, locus YML120C, strain ndi1, hits give low values 1.02 | S. cerevisiae deletion strains, locus YML124C, strain tub3, hits give low values 0.985 | S. cerevisiae deletion strains, locus YMR058W, strain fet3, hits give low values 1.03 | S. cerevisiae deletion strains, locus YMR078C, strain ctf18, hits give low values 0.98 | S. cerevisiae deletion strains, locus YMR125W, strain sto1, hits give low values 1.01 | S. cerevisiae deletion strains, locus YMR129W, hits give low values 1.02 | S. cerevisiae deletion strains, locus YMR205C, strain PFK2, hits give low values 1.02 | S. cerevisiae deletion strains, locus YMR223W, strain ubp8, hits give low values 0.94 | S. cerevisiae deletion strains, locus YMR231W, strain pep5, hits give low values 1.02 | S. cerevisiae deletion strains, locus YMR263W, strain SAP30, hits give low values 0.984 and 1.02 | S. cerevisiae deletion strains, locus YMR307W, strain GAS1, hits give low values 1.04 | S. cerevisiae deletion strains, locus YNL067W, strain RPL9B, hits give low values 0.996 | S. cerevisiae deletion strains, locus YNL071W, strain lat1, hits give low values 1.02 | S. cerevisiae deletion strains, locus YNL128W, strain TEP1, hits give low values 0.975 and 1.02 | S. cerevisiae deletion strains, locus YNL153C, strain GIM3, hits give low values 0.992 | S. cerevisiae deletion strains, locus YNL175C, strain NOP13, hits give low values 1.04 | S. cerevisiae deletion strains, locus YNL183C, strain NPR1, hits give low values 0.982 | S. cerevisiae deletion strains, locus YNL197C, strain WHI3, hits give low values 1.09 | S. cerevisiae deletion strains, locus YNL209W, strain ssb2, hits give low values 1.02 | S. cerevisiae deletion strains, locus YNL224C, strain SQS1, hits give low values 1.05 | S. cerevisiae deletion strains, locus YNL233W, strain BNI4, hits give low values 0.983 | S. cerevisiae deletion strains, locus YNL248C, strain rpa49, hits give low values 1.02 | S. cerevisiae deletion strains, locus YNL250W, strain rad50, hits give low values 0.975 | S. cerevisiae deletion strains, locus YNL271C, strain bni1, hits give low values 1 | S. cerevisiae deletion strains, locus YNL298W, strain CLA4, hits give low values 0.981 | S. cerevisiae deletion strains, locus YNL307C, strain MCK1, hits give low values 0.972 | S. cerevisiae deletion strains, locus YNL322C, strain KRE1 (second series), hits give low values 1.01 | S. cerevisiae deletion strains, locus YNL322C, strain KRE1, hits give low values 0.986 | S. cerevisiae deletion strains, locus YNR049C, strain mso1, hits give low values 1.01 | S. cerevisiae deletion strains, locus YNR052C, strain pop2, hits give low values 0.986 | S. cerevisiae deletion strains, locus YOL006C, strain TOP1, hits give low values 1.05 | S. cerevisiae deletion strains, locus YOL012C, strain htz1 1 | S. cerevisiae deletion strains, locus YOL147C, strain pex11, hits give low values 0.988 | S. cerevisiae deletion strains, locus YOR001W, strain rrp6, hits give low values 1.06 | S. cerevisiae deletion strains, locus YOR061W, strain CKA2, hits give low values 0.975 | S. cerevisiae deletion strains, locus YOR069W, strain VPS5, hits give low values 0.981 | S. cerevisiae deletion strains, locus YOR070C, strain gyp1, hits give low values 1.02 | S. cerevisiae deletion strains, locus YOR080W, strain dia2, hits give low values 1.03 | S. cerevisiae deletion strains, locus YOR083W, strain WHI5 (second series), hits give low values 1.04 | S. cerevisiae deletion strains, locus YOR083W, strain WHI5, hits give low values 1.01 | S. cerevisiae deletion strains, locus YOR106W, strain vam3, hits give low values 1.07 | S. cerevisiae deletion strains, locus YOR136W, strain idh2, hits give low values 0.977 | S. cerevisiae deletion strains, locus YOR144C, strain elg1, hits give low values 0.988 | S. cerevisiae deletion strains, locus YOR184W, strain ser1, hits give low values 0.993 | S. cerevisiae deletion strains, locus YOR231W, strain MKK1, hits give low values 1.02 | S. cerevisiae deletion strains, locus YOR265W, strain rbl2, hits give low values 1.01 | S. cerevisiae deletion strains, locus YOR270C, strain vph1, hits give low values 1.09 | S. cerevisiae deletion strains, locus YOR290C, strain snf2, hits give low values 1.02 | S. cerevisiae deletion strains, locus YOR316C, strain cot1, hits give low values 0.99 | S. cerevisiae deletion strains, locus YPL051W, strain arl3, hits give low values 1.02 | S. cerevisiae deletion strains, locus YPL055C, strain LGE1, hits give low values 0.937 and 1.01 | S. cerevisiae deletion strains, locus YPL078C, strain atp4, hits give low values 1.01 | S. cerevisiae deletion strains, locus YPL106C, strain sse1, hits give low values 1.07 | S. cerevisiae deletion strains, locus YPL240C, strain hsp82, hits give low values 0.977 | S. cerevisiae deletion strains, locus YPL241C, strain CIN2, hits give low values 0.994 and 1.01 | S. cerevisiae deletion strains, locus YPL256C, strain CLN2, hits give low values 1.03 | S. cerevisiae deletion strains, locus YPR119W, strain clb2, hits give low values 0.989 | S. cerevisiae deletion strains, locus YPR141C, strain kar3, hits give low values 0.974 | S. cerevisiae deletion strains, locus YPR163C, strain tif3, hits give low values 0.993 | S. cerevisiae deletion strains, locus YPR167C, strain met16, hits give low values 0.993 | S. cerevisiae deletion strains, strain wtn01, hits give low values 0.995 | S. cerevisiae strains, strain wild type, hits give low values 0.982
